Consider 80 compounds from PMC9574860, “Chemical Toolkit for PARK7: Potent, Selective, and High-Throughput” (Journal of Medicinal Chemistry, 2022).

Molecules are shown by their SMILES. The whole screen tested about 7,900 compounds, of which about 400 (5.1%) showed an effect of 50% or more. Shown is part of a subset that was picked to be rich in strong results.

Chain of Parkinson's disease protein 7 (PARK7/DJ1) (Q99497 whole entry, looked up, the tested form may be a part): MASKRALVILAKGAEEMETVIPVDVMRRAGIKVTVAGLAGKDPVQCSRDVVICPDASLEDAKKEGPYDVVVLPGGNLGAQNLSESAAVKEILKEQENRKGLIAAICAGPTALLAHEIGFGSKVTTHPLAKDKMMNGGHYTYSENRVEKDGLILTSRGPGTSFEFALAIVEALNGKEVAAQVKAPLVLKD

This assay has as its target Parkinson's disease protein 7 (PARK7/DJ1) (human, UniProt Q99497). The experiment in a line: primary screen, percent inhibition; read as competition with a fluorescent probe by fluorescence polarization; higher = more effect of the substance. Conditions: 100 µM. The method in brief: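 Fluorescence-polarization probe displacement (JYQ-107, 20 nM final, 2 h) after 2 h preincubation of PARK7 (0.2 μM final) with each fragment at 100 μM final. Read-out ex/em 480/520 nm; remaining activity derived from FP signal loss relative to reference controls.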
Turning to `CC1(C)OB(c2cc3ccccc3cc2Br)OC1(C)C`, the Inhibition % was found to be 11.9%.

On to `O=C1OCCC1Sc1ncnc2ccccc12` (centres unmarked), for which the Inhibition % stood at 54.5%.

Take `O=C(CCl)Nc1ccc2c(c1)oc1ccccc12`: the Inhibition % was determined as 62.9%.

Regarding `C=CS(=O)(=O)c1cccc(C#N)c1`, the Inhibition % was found to be 6.17%.

Turning to `COC(=O)Cc1csc(NC(=O)CCl)n1`, the Inhibition % amounted to 20.2%.

Consider `C=CC(=O)N1CCN(c2cccc(OC(F)F)c2)CC1`, for which the Inhibition % worked out at 6.79%.

For `O=C(CCl)Nc1ccc(Cl)c(F)c1`, the Inhibition % stood at 36.8%.

For the compound `O=C(CCl)Nc1ccc(Br)cc1`, the Inhibition % is 70.1%.

As to `O=C(c1cccs1)N1CCOC(CS(=O)(=O)F)C1` (centres unmarked), the Inhibition % amounted to 14.7%.

`CC(C)CN1CCN(c2ccc(C#N)nc2)C(C)C1=O` (centres unmarked): the Inhibition % came to 5.84%.

As to `Cc1ccc(CN(C)C(=O)CCl)cc1`, the Inhibition % is given as 68.9%.

`COc1ccc(N2CCN(CC3CO3)CC2)cc1` (centres unmarked): the Inhibition % was determined as 12.9%.

As to `O=C(CN1C(=O)CCC1=O)c1ccccc1F`, the Inhibition % was determined as 9.1%.

In the case of `CC(NC(=O)Cn1cnc(C#N)n1)c1ccc(F)cc1` (centres unmarked), the Inhibition % was 4.98%.

As to `C=CC(=O)NC1CCN(C2CCOC2)CC1` (centres unmarked), the Inhibition % was determined as 22%.

As to `O=C(CCl)Nc1cc(C(=O)O)cc(C(=O)O)c1`, the Inhibition % is 1.39%.

Take `Cc1oc(C(N)=O)cc1C(=O)CCl`: the Inhibition % was determined as 30.9%.

Regarding `O=S(=O)(F)c1cc(Br)ccc1Cl`, the Inhibition % turned out to be 88.4%.

For the compound `O=C(Cc1ccccc1Cl)N1CCCCC1C1OCCO1` (centres unmarked), the Inhibition % is on record as 14.3%.

`C=CC(=O)NCC1CCSC1` (centres unmarked): the Inhibition % is recorded as 5.45%.

As for `C=CC(=O)N1CC(C(C)C)c2ccccc21` (centres unmarked), the Inhibition % came to 5.57%.

Regarding `C=CC(=O)NC1CSC1(C)C` (centres unmarked), the Inhibition % is reported as 6.84%.

As for `Cc1nc(C#N)c(N)nc1Cl`, the Inhibition % worked out at 10.2%.

With `O=C(CCl)Nc1cccc(C(=O)O)c1`, the Inhibition % is listed as 13.2%.

For the compound `Cc1cc(OC(F)F)ccc1B1OC(C)(C)C(C)(C)O1`, the Inhibition % is reported as 3.76%.

Regarding `C=CC(=O)N1CCCC(CC#N)C1` (centres unmarked), the Inhibition % is recorded as 5.07%.

As for `O=C(c1cccs1)N1CCCC(S(=O)(=O)F)C1` (centres unmarked), the Inhibition % turned out to be 73.5%.

Regarding `C=CC(=O)NCC1CCC2(COC(C)C2)O1` (centres unmarked), the Inhibition % was 2.62%.

Turning to `Cn1ccc(C(=O)CCl)c1`, the Inhibition % is 49%.

As for `COC(=O)c1cc([N+](=O)[O-])cc(B2OC(C)(C)C(C)(C)O2)c1C`, the Inhibition % amounted to 12.9%.

On to `O=C(CCl)Nc1ccc(OCc2ccccc2)cc1`, for which the Inhibition % is reported as 28.9%.

Take `Cn1ccnc1C(=O)CCl`: the Inhibition % is given as 32.3%.

As for `O=S(=O)(F)c1ccc(S(=O)(=O)Nc2cccnc2O)cc1`, the Inhibition % came to 8.42%.

`O=C1NC(=O)C(CS)N1` (centres unmarked): the Inhibition % is 84.8%.

For `C=CC(=O)NCc1c(C)noc1C`, the Inhibition % is on record as 13.4%.

For `Cc1cc(C(=O)CCl)c(F)cc1F`, the Inhibition % was determined as 5.96%.

On to `O=C(CCl)N1CCN(c2ncccn2)CC1`, for which the Inhibition % stood at 91.6%.

On to `Cc1ccc(Oc2ccc(NC(=O)CCl)cc2)cc1`, for which the Inhibition % stood at 36.3%.

For `Cc1cc(C=C(C#N)C(=O)NCC2CCCO2)ccc1F` (centres unmarked), the Inhibition % is 2.68%.

With `O=C(O)c1ccc(CS)c(F)c1`, the Inhibition % is reported as 82.7%.

As for `C=CC(=O)N1CCCC(c2nnc3n2CCC3)C1` (centres unmarked), the Inhibition % was 5.59%.

On to `COc1cc(F)ccc1N1CCN(C2CCOC2=O)CC1` (centres unmarked), for which the Inhibition % was 7.6%.

On to `COc1ccc(CCNC(=O)n2ccnc2)cc1OC`, for which the Inhibition % is reported as 10.3%.

Turning to `O=C(CCl)N1CCCCCC1`, the Inhibition % was determined as 14.9%.

`O=C(O)Cn1nc(-c2ccc(F)cc2)oc1=O`: the Inhibition % is recorded as 12.4%.

With `C=CC(=O)Nc1cccc2c1CN(CC(C)C)C2`, the Inhibition % is given as 8.44%.

Turning to `COC[C@@H]1C[C@H](OC)CN1C(=O)c1c[nH]c(C#N)c1`, the Inhibition % is 1.56%.

Consider `NS(=O)(=O)c1cccc(S(=O)(=O)F)c1`, for which the Inhibition % is 94.3%.

In the case of `C=CC(=O)Nc1ccc2c(c1)OCCCO2`, the Inhibition % was 3.17%.

Consider `O=S(=O)(F)Cc1ccccc1`, for which the Inhibition % is given as 8.98%.

`C=CC(=O)NC1C2Cc3ccccc3C21` (centres unmarked): the Inhibition % was determined as 11.1%.

With `O=C(Nc1ccncc1)N1CCC(C2OCCO2)CC1`, the Inhibition % was found to be 9.17%.

Regarding `N#CC(=Cc1ccco1)C(=O)Nc1nnc(C(F)F)s1`, the Inhibition % is 4.49%.

For the compound `CN(Cc1ccc2c(c1)OCCO2)C(=O)CCl`, the Inhibition % was determined as 91.9%.

With `O=C(CCl)Nc1ccc(F)c(F)c1`, the Inhibition % was 25.9%.

Take `CN(Cc1cccs1)C(=O)CCl`: the Inhibition % is 36.6%.

Consider `CCN(C(=O)CCl)C1CC1`, for which the Inhibition % is recorded as 5.24%.

Consider `O=C(NNS(=O)(=O)c1cccc(S(=O)(=O)F)c1)C1CCC1`, for which the Inhibition % worked out at 99.9%.

For `C=CC(=O)N1CCc2cc(F)ccc2C1`, the Inhibition % amounted to 10.6%.

On to `O=S(=O)(F)c1cccc(Br)c1`, for which the Inhibition % amounted to 16.4%.

Regarding `O=C(CCl)Nc1ccc2c(c1)CCC2`, the Inhibition % is reported as 57.8%.

For `CCCC(C#N)NS(=O)(=O)c1cccc(S(=O)(=O)F)c1` (centres unmarked), the Inhibition % amounted to 96.8%.

Consider `COc1ccc(NC(=O)NC(=O)CCl)cc1`, for which the Inhibition % is reported as 1.55%.

Turning to `CC1CN(CC2OCCO2)CCC1c1ccccc1` (centres unmarked), the Inhibition % came out at 8.86%.

On to `O=C(Nc1cccc(S(=O)(=O)F)c1)c1sccc1OC(F)F`, for which the Inhibition % stood at 93.1%.

As for `CC1(C)C2CC=C(COCC3CO3)C1C2` (centres unmarked), the Inhibition % was 3.87%.

As to `Cc1cc(Br)ccc1NC(=O)CCl`, the Inhibition % stood at 19.7%.

In the case of `COc1cc(NC(=O)OC(C)(C)C)ccc1B1OC(C)(C)C(C)(C)O1`, the Inhibition % worked out at 14.5%.

Regarding `O=C(O)c1ccc(CS)cc1`, the Inhibition % was 17.3%.

Take `O=C(CCl)NCc1ccc(N2CCOCC2)nc1`: the Inhibition % came to 15.2%.

Turning to `O=C(CCl)N1CCc2ccccc21`, the Inhibition % amounted to -0.66%.

With `C=CC(=O)N(C)CC1COc2ccccc2O1` (centres unmarked), the Inhibition % was 3.26%.

On to `O=C(CCl)NCCc1cccs1`, for which the Inhibition % came to 31.1%.

For the compound `COC1CCN(c2nc(C#N)c(Cl)s2)CC1`, the Inhibition % was 7.16%.

In the case of `C=CC(=O)N1CCC(CS(C)(=O)=O)C1` (centres unmarked), the Inhibition % stood at 4.28%.

For the compound `N#Cc1cc(C(=O)Nc2ccccc2)c(N)nc1S`, the Inhibition % worked out at 1.51%.

With `O=C(CCl)N1CCc2[nH]c3ccccc3c2C1`, the Inhibition % is given as -3.49%.

In the case of `N#CCCN(C(=O)CCl)c1ccccc1F`, the Inhibition % is listed as 33.7%.

In the case of `Cl.Cl.O=C(O)C1CCN(C(=O)C=Cc2nc3ccccc3s2)C1` (centres unmarked), the Inhibition % is recorded as 9.53%.

Regarding `Cn1nccc1[C@@H]1OCC[C@H]1CN1CC=C(B(O)O)CC1`, the Inhibition % was 44.8%.
